Reference: PubChem BioAssay AID1347056 (Sanford-Burnham Center for Chemical Genomics, 2019)
Where “and” joins values, the source holds several entries; their conditions need not be identical. Equal entries are not always repeated. Out of some 360,000 compounds screened, about 3,600 (1%) were called active.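 The calls were made as follows: active = compounds whose plate-normalised and pattern-corrected inhibition of the luciferase reporter signal at the single screening dose is 50% or more; inactive = the rest.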 Shown is part of a subset that was picked to be rich in actives.

Assay: inhibitors of TROY-driven NF-kB signaling, primary screen, Q293 LMP1-TROYcd cells, NF-kB luciferase, uHTS (AID 1347056)
Details: Q293 LMP1-TROYcd NF-kB luciferase reporter, 4 h; at 10 µM; stronger effect = higher value

inhibition, inactive:
CC(C)c1ccc(NS(=O)(=O)c2cn(C)c(=O)n(C)c2=O)cc1 -2.58%, C/C(CC(=O)NC(C)c1ccccc1)=N\NC(N)=S (stereo not drawn) 0.63%, O=C(CN1CCOCC1)Nc1c(Cl)cc(Cl)cc1Cl -5.43%, CN(C)/C=C(\C#N)C(=O)c1cccnc1Oc1ccc(F)cc1F -7.14%, CC(C)(Oc1ccc(C2CC2(Cl)Cl)cc1)C(=O)O (stereo not drawn) -11.2%, C=CCn1c2c(c3ccccc31)CCC2 -7.49%, CCCCCn1nnnc1C1c2ccccc2C(=O)N1Cc1ccco1 (stereo not drawn) -7.23%, Cc1cc(C(=O)COc2ccccc2Cl)c(C)n1C1CC1 -42.6%, CC(C)(C)c1ccc(S(=O)(=O)N2CCN(C(=O)c3ccc4c(c3)C(=O)N(Cc3ccncc3)C4=O)CC2)cc1 1.2%, COc1ccc(C(=O)Nc2c(N)nc(SCC(=O)Nc3ccc(C(C)=O)cc3)[nH]c2=O)cc1 -11%, Cn1nccc1C(=O)NC1CCCc2c1cnn2-c1ccc(F)cc1F (stereo not drawn) 28%, CC(=O)c1ccc(S(=O)(=O)NCCC(=O)N2CCN(c3ccccn3)CC2)cc1 0.71%, Cc1noc(C)c1COC(=O)COc1ccc(-c2ccccc2)cc1 4.68%, Cc1ccc(F)cc1NC(=O)N1CCCN(c2ccc(C(F)(F)F)cn2)CC1 8.63%, COCCCNC(=O)CNC(=S)N(Cc1cc(OC)c(OC)c(OC)c1)C1CCCC1 10.9%, CCOc1cccc2cc(C(=O)OCC(=O)Nc3c(C)cccc3CC)c(=O)oc12 -77.6%, CN(C)S(=O)(=O)c1ccc2oc(SCC(=O)Nc3ccccc3F)nc2c1 -36.4%, O=C(O)CSCC(=O)Nc1ccc(C(F)(F)F)cc1 5.82%, CC(C)(C)NC(=O)c1ccc(Cn2cc(C(F)(F)F)ccc2=O)cc1 9.78%, CCS(=O)(=O)N1Cc2ccccc2CC1C(=O)Nc1nc2ccc(F)cc2s1 (stereo not drawn) 42.9%, COc1ccc2c(c1)C(SCC(=O)NCc1ccccc1)CC(C)(C)O2 (stereo not drawn) -9.24%, O=C(OCc1ccccc1F)c1ccc2c(c1)OCCO2 -79.6%, C=C(C)CNC(=O)c1ccc(OC2CCN(C(=O)COC)CC2)cc1 -21.5%, COc1ccc(-c2oc(/N=C/N3CCCC3)c(C#N)c2-c2ccc(OC)cc2)cc1 -5.76%, CC1=C(C)CC(C(=O)NNC(=O)c2csc3c2CCC(C(C)(C)C)C3)C(C(=O)O)C1 (stereo not drawn) -0.5%, CCN(CCCNC(=O)C1CCN(S(=O)(=O)c2cnc[nH]2)CC1)c1ccccc1 -0.34%, CC1=CC(=NNS(=O)(=O)c2ccc([N+](=O)[O-])cc2)CC(C)(C)C1 -0.66%, CC(=O)c1ccc(NC(=O)C(C)N(C)CC(=O)Nc2ccccc2Cl)cc1 (stereo not drawn) 7.44%, C/C(=N\N(C)C)c1ccc(OCCOc2ccc([N+](=O)[O-])cc2)cc1 -19.4%, CN1CCN(C(=O)c2ccc(-c3ccc(Br)cc3)o2)CC1 -59.3%, CN1c2ccc([N+](=O)[O-])cc2C(C)(C)C12C=Cc1cc(C(=O)O)ccc1O2 (stereo not drawn) 4.3%, COc1ccccc1CNc1nc(Nc2ccccc2Cl)c2sccc2n1 42.1%, Cc1ccc(C)c(Cn2nnc3c(=O)[nH]c(C(=O)Nc4ccc(F)cc4)nc32)c1 30.7%, CCOC(=O)Cn1c(O)c(N=NC(=O)CNC(=O)Cc2ccccc2)c2ccccc21 -7.61%, O=C(COC(=O)c1ccc(O)cc1O)c1ccc2c(c1)OCCO2 1.99%, c1ccc(CNc2ncnc3[nH]ncc23)cc1 12.9%, CCc1c(O)cc2n(c1=O)-c1ccccc1C2(C)C 4.14%, COc1ccc(CCNC(=O)c2ccccc2-c2ccccc2C(=O)O)cc1OC -8%, O=C1CCCN1C(=O)COc1ccc([N+](=O)[O-])cc1 9.48%, C/C(=N\NC(=O)Cc1ccccc1[N+](=O)[O-])c1cccnc1 -4.21%, Cc1ccc(CS(=O)Cc2ccc(C(=O)N3CCOCC3)o2)cc1 (stereo not drawn) -4.44%, O=C(Cn1[nH]c(=O)c2ccccc2c1=O)Nc1cccc(-c2nnc3n2CCCCC3)c1 18.8%, CCOc1ccc(NCCC(=O)c2ccc3c(c2)OCO3)cc1 9.47%, Clc1ccccc1Nc1nc(NCc2cccs2)nc2ccsc12 6.87%, O=C(COC(=O)c1ccc(Cl)nc1)NCc1ccc2c(c1)OCO2 -7.63%, CC(=O)c1cccc(-c2cnc3c(NC=O)cc(-c4cccc(C(=O)N(C)C)c4)cn23)c1 -8.12%, CCOC(=O)c1c(C)[nH]c(C)c1C(=O)CSc1nc(N)cc(N)n1 4.52%, CCO[C@@H]1OC(C(=O)N2CCOCC2)=C[C@H](C)[C@H]1CCCO -7.92%, OCC[C@H]1C[C@H](O)[C@@H](O)[C@]2(CCCCO2)O1 -23.7%, COCCNC(=O)CN1C(=O)CSc2ncccc21 -20.5%, Cc1ccc(CSc2nc3[nH]ncc3c(=O)[nH]2)cc1 -16.1%, COc1ccccc1NC(=S)N1CCN(C(c2ccccc2)c2ccccc2)CC1 16.1%, CCOc1ccc(NC(=O)C2CC(=O)N=C(N)S2)cc1 (stereo not drawn) 15.3%, O=C1/C(=C\Nc2ccccc2)CCN1c1ncccn1 -49.4%, CCOc1ccc(C(C(=O)NC2CCCC2)N(C(=O)c2snc(C(N)=O)c2N)C2CCCC2)cc1 (stereo not drawn) -0.96%, Cc1ccccc1NC(=O)C(C)c1ccc(-c2ccccc2)c(F)c1 (stereo not drawn) -1.18%, COCCNc1ncnc2c1ncn2[C@H]1CN(Cc2ccc(OC)cc2)C[C@@H](CO)O1 -16.1%, CC1(C)C/C(=C(/C#N)C(N)=O)CCO1 -13.2%, COc1ccc(CNc2nnnn2C)cc1 -13.4%, Cc1c(NC(=O)CCC2CCCCC2)cc(C(=O)N2CCOCC2)cc1[N+](=O)[O-] 12.1%, O=C(CNC(=O)C(c1ccccc1)c1ccccc1)N/N=C\c1ccc2c(c1)OCO2 -30.7%, COc1ccc(S(=O)(=O)N(C)C[C@H]2Oc3ccc(NS(=O)(=O)c4cccs4)cc3CC(=O)N([C@H](C)CO)C[C@H]2C)cc1 -24.6%, COC(=O)Cc1cc(=O)oc2c(C)c(O)ccc12 11.1%, COc1ccc(C(=O)O)cc1S(=O)(=O)NCc1cccnc1 -5.43%, COc1ccc(Cl)cc1S(=O)(=O)Nc1cccc(C(=O)O)c1 1.76%, COc1cccc(C(=O)N2CCC(n3nccc3NC(=O)C3CCOC3)CC2)c1 (stereo not drawn) -1.36%, CC1(C)SC2C(NC(=O)COc3ccccc3)C(=O)N2C1C(=O)O (stereo not drawn) -1.14% and 4.62%, CCc1ccccc1OCC(=O)Nc1ccc(C)c(S(=O)(=O)N2CCCCCC2)c1 3.2%, Cc1ccsc1C(=O)OCC(=O)Nc1cccc(F)c1 -57.4%, O=C(Cc1coc2ccc3ccccc3c12)NCc1cccs1 -38.6%, COc1cc2c(cc1OC)CN(C(=O)c1ccc(S(=O)(=O)N3CCCCCC3)cc1)CC2 -2.54%

inhibition, active:
Cc1cccc(C(=O)OC(C)CN2CCN(C)CC2)c1 (stereo not drawn) 58%, O=C1c2ccccc2C(Nc2ccc3c(c2)OCCO3)N1Cc1ccco1 (stereo not drawn) 62%, O=C(Nc1cccnc1)c1noc2c1CCCCC2 64.2%, Cc1cccc(NC(=S)NCc2ccc3[nH]c4c(c3c2)CCCC4)c1 63.8%, COc1ccc(-n2ncc3c(N4CCCc5ccccc54)ncnc32)cc1 62.1%, CC(C)c1ccccc1OCC(O)CN(CC(O)COc1cccc2ccccc12)C(C)C (stereo not drawn) 65.6%, C=CCSc1nsc(NC(=O)Nc2cccc(C(C)=O)c2)n1 55.9%, CC(C)c1ccc2c(c1)c(SC(C)(C)C)c(CC(C)(C)C(=O)O)n2Cc1ccc(Cl)cc1 65.6%, CCOc1ccc(/C(O)=C2\C(=O)C(=O)N(c3ccc(OC)cc3)C2c2ccccc2[N+](=O)[O-])cc1 (stereo not drawn) 54.8%, COc1nc(NC2CCCCC2)nc(N2CCCCCC2)n1 51.7%, CCOc1cc(/C=C(/C#N)c2ccc(Cl)cc2)cc(Cl)c1OCC(=O)O 70.8%, O=C(NC1=CC(=O)c2ccccc2C1=O)c1ccccc1 63.7%, C[C@H]1CC[C@]2(O[C@@H](CCO)C[C@@H](O)[C@@H]2O)O1 80.2%, CCN(CC)C(=O)c1sc2nc(-c3ccccc3)ccc2c1N 69.8%, Cc1[nH]c(=O)c(C(=O)/C=C/c2ccccc2)c2c1CCCC2 52%, Cc1cc(C)nc(S/C=C/C(=O)c2ccccc2)n1 54%, O=C(CSc1nc(Nc2ccccc2)nc(N2CCOCC2)n1)Nc1cc(Cl)ccc1O 64.7%
